CtBP-E1A inh = CtBP/E1A binding inhibition. AlphaScreen GST-E1A/His-CtBP binding, 1536-well; hits give low values. AID 651724. 0.49% of 340,000 active. activity change, % (test concentration not listed); in the data active means activity change below about -65%; inconclusive means mostly about -30% to -63%; further: on the % scale 0 is the no-effect control and ±100 the full control effect
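Protein mix (5X: 125 nM each GST-E1A, His-CtBP) was incubated with pinned compound 2 h at 37 deg C in dark, in 50 mM Tris pH 8.0 buffer with 300 mM NaCl. Glutathione donor and nickel acceptor beads followed; AlphaScreen signal read after 1 h.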
Six1-Eya2 inh = inhibitors of human Six1/Eya2 interaction | Q15475+O00167 | 0.56% of 360,000 active | AlphaScreen GST-Six1/His-Eya2 binding, biochemical; hits give low values | AID 651725 | activity change, % (no concentration beside the values); in the data active means activity change below about -65%; inconclusive means mostly about -30% to -63%; further: on the % scale 0 is the no-effect control and ±100 the full control effect
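Homogeneous AlphaScreen proximity assay pairing GST-Six1 with His-tagged Eya2 (added as 5X mix: 250 nM and 500 nM) in 50 mM Tris pH 8.0, 300 mM NaCl, 1 mM TCEP. Glutathione donor and nickel acceptor beads; 1 h, 37 °C, dark.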
BAZ2B block = BAZ2B (human) inhibition; Q9UIF8; AlphaScreen BAZ2B-H3K14Ac peptide displacement; Potency, µM (doses to about 114 µM), inactives show top-dose activity change, negative = inhibition, usual class: inhibitors; 4.4% of 360,000 active; AID 504333; further: potency means the concentration at half of the fitted maximal effect; on the % scale 0 is the no-effect control and ±100 the full control effect; nearly all actives have a fitted effect of over 60% in size
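In this displacement format the biotinylated H3(5-23) peptide acetylated at Lys14 serves as ligand at 50 nM, with BAZ2B at 50 nM in PBS pH 7.4 containing 0.01% Tween-20. Donor and acceptor beads are 10 ug/mL final.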
HP1b binding inh = HP1-beta chromodomain-methylated histone interaction inhibition. Potency, µM (doses to about 114 µM), for the others: at the highest dose activity change, negative = inhibition, actives largely listed as inhibitors. 0.56% of 390,000 active. AID 540317. AlphaScreen HP1-beta / biotin-H3K9me3 peptide binding. P83916; further: potency means the concentration at half of the fitted maximal effect; nearly all actives have a fitted effect of over 70% in size
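Compound inhibition of the preformed complex between 50 nM HP1-beta and 50 nM biotinylated H3K9me3 peptide was read by AlphaScreen. Buffer was PBS pH 7.4 with 0.01% Tween-20. Incubations ran 30 min at room temperature, with 10 ug/mL donor/acceptor beads.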
JMJD2A Tudor = inhibitors of human JMJD2A Tudor domain | O75164 | AlphaScreen JMJD2A-Tudor / H3K4me3 peptide binding | Potency, µM (titrated, usually from 114 µM), for the others: at the highest dose activity change, negative = inhibition, most hits filed as inhibitors | 4.4% of 390,000 active; further: potency means the concentration at half of the fitted maximal effect; on the % scale 0 is the no-effect control and ±100 the full control effect; nearly all actives have a fitted effect of over 50% in size
G9a inh = G9a (human) methyltransferase inhibition. Q96KQ7. G9a H3K9 monomethylation, AlphaScreen, 2 h. Potency, µM (series often up to 102 µM), for inactives: at the top dose activity, negative = inhibition, actives largely listed as inhibitors. 8.8% of 350,000 active. AID 504332; further: potency means the concentration at half of the fitted maximal effect; on the % scale 0 is the no-effect control and ±100 the full control effect; nearly all actives have a fitted effect of over 75% in size
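AlphaScreen read-out: biotin-H3K9 peptide (500 nM) methylation by 20 nM enzyme with 20 uM SAM, 2 h at room temperature after 15 min compound preincubation; anti-monomethyl H3K9 antibody plus donor/acceptor beads, 10 min dark.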
Active calls of the source: *; ? = inconclusive; nt = not tested or not shown; [ ] = dose if it differs, or a comment. Compounds with a hit are over-represented: about 10% of the library has one in this group of screens. Unless noted, the call rests on the fitted dose curve; in most records, active means well fitted inhibition curve with a large enough effect; inconclusive means small, poorly fitted or top-dose-only effect; inactive means no such curve, though single readings can be large or run the other way.

SMILES	CtBP-E1A inh	Six1-Eya2 inh	BAZ2B block	HP1b binding inh	JMJD2A Tudor	G9a inh
Cc1ccc(S(=O)(=O)Nc2ccc3nc(-c4cccn4C)[nH]c3c2)cc1	-1	?	40µM*	45µM*	16µM*	-25%[12.7 µM]
COc1ccc(C2(c3ccc(O)cc3O)CC(c3ccccc3Cl)NC(=S)N2)cc1 (stereo not given)	-13	-14	28µM*	?	50µM*	?
CNC(=O)CSc1nc2cc(S(=O)(=O)Nc3ccc(OC)cc3)ccc2o1	0	-4	nt	11%	-10%	nt
CCc1ccc(CNC(=O)c2ccc(Cn3c(=O)c4cccn4c4cccnc43)cc2)cc1	nt	nt	-13%	28%	-9%	2%[59 µM]
Cc1cc2c(s1)c1cnn(Cc3ccc(C#N)cc3)c(=O)c1n2C	nt	nt	nt	nt	-3%	nt
O=C(CN1C(=O)NC2(CCCC2)C1=O)OCCOc1cccc(Cl)c1	13	-14	5%	28%	-15%	-10%
CCCN(CCC)S(=O)(=O)c1ccc(Cl)c(OC)c1	5	8	37%	120%	46%	117%
O=C(COc1ccc(Cl)cc1Cl)N1CCCC1	2	0	-6%	22%	-12%	?
O=C(CCN1C(=O)/C(=C/c2ccccc2Cl)SC1=S)N1CCOCC1	-2	-1	?	32%	-15%	?
O=C(CSc1cn(CCNC(=O)c2ccccc2)c2ccccc12)NCC1CCCO1 (stereo not given)	4	3	-5%	29%	-12%	1%
COc1cccc(-n2nc(C#N)c(Cl)cc2=O)c1	-15	?	-23%	75%	-27%	50µM*
O=C(CSc1nnc(-c2cnccn2)n1Cc1ccco1)c1ccc(Cl)cc1	-16	-12	-32%	21%	-28%	?
COc1ccc(/C=N/OCC(=O)Nc2nc3ccccc3s2)cc1OC	3	-15	-2%	-1%	50µM*	7%
COc1ccc(C)cc1Nc1nc(-c2c[nH]c3ccccc23)cs1	-15	10	50µM*	-24%[57 µM]	?	3.2µM*
COc1ccc(-c2cn(-c3ccc(C)cc3)c(=O)n2CC(=O)Nc2cccc(F)c2)cc1	6	0	?	-19%	79µM*	?
CC1=C(C(=O)OCC2CCCO2)C(c2ccc(C)o2)C2=C(CC(c3ccc(N(C)C)cc3)CC2=O)N1 (stereo not given)	nt	nt	40µM*	nt	nt	11µM*
CCCC(=O)N1CCC1(C)C(=O)NS(=O)(=O)c1ccccc1 (stereo not given)	15	10	nt	nt	nt	nt
COc1ccc(Cl)cc1NC(=O)c1ccc2c(SCC(=O)O)c3c(nc2c1)CCCC3	0	0	-2%	?	-34%	50µM*
COc1ccccc1N=Nc1c(C)[nH]n(-c2ccccc2)c1=O	-23	-20	?	?	?	-21%
CC[n+]1ccc(C)c2cc(SC(F)(F)F)ccc21	0	10	-17%	60%	-22%	7.9µM*
CCC(=Cc1ccc(CC)cn1)CC	-4	-4	?	15%[57 µM]	-4%	40µM*
COc1ccc(CCNC(=O)CC2Oc3ccc(Cl)cc3NC2=O)cc1OC (stereo not given)	3	2	-23%	34%	-20%	79µM*
COc1cccc(NC(=O)CSc2nnc(-c3cc(C)[nH]n3)n2N)c1	nt	-4	-19%	35%	-3%	-4%[0.0925 µM]
COc1cc(/C=C2/C(=O)NN(c3ccc(C)c(Cl)c3)C2=O)cc([N+](=O)[O-])c1O	nt	-12	32µM*	-18%	?	11µM*
Cc1cc2c(s1)c1cnn(Cc3c(F)cc(F)cc3F)c(=O)c1n2C	nt	nt	nt	nt	-19%	nt
OC(C#CCN1CCCCCC1)(c1ccccc1)c1cccnc1 (stereo not given)	0	3	-31%	10%	-10%	18µM*
Cc1cnc(CNc2nc(-c3cccc(NS(C)(=O)=O)c3)nc3ccccc23)cn1	nt	nt	nt	nt	nt	7%[0.501 µM]
CCCCOc1ccc(C2c3c(oc4ccccc4c3=O)C(=O)N2c2nc(C)c(C(=O)OCC)s2)cc1OC (stereo not given)	nt	nt	2%	20%	1%	-4%[59 µM]
Cc1nc(Cl)sc1C(=O)Nc1ccccc1	5	-3	27%	34%	-13%	-9%[59 µM]

High-throughput results (PubChem)
